Test results taken from PubChem BioAssay AID504332 (National Center for Advancing Translational Sciences (NCATS), 2011).
The campaign covered roughly 350,000 compounds. About 31,000 (8.9%) were called active. Where a call stands in place of a potency, no number is given. About 15% were inconclusive and are not listed. The call rests on the fitted dose curve; in most records, active means well fitted inhibition curve with a large enough effect; inconclusive means small, poorly fitted or top-dose-only effect; inactive means no such curve, though single readings can be large or run the other way. Only a selection was taken, and actives are over-represented in it overall.

Biological target: Histone-lysine N-methyltransferase EHMT2 (Homo sapiens) (UniProt Q96KQ7)
Test: qHTS Assay for Inhibitors of Histone Lysine Methyltransferase G9a; further: nearly all actives have a fitted effect of over 75% in size
Details: G9a H3K9 monomethylation, AlphaScreen, 2 h; series mostly up to 59 µM
Summary of the method: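 Readings reflect AlphaScreen signal from monomethyl-H3K9 antibody detection. HMT at 20 nM; substrate b-H3K9 500 nM; cofactor SAM 20 uM; 2 h RT reaction; compounds tested as titrations in qHTS with 15 min preincubation.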
Potency means the concentration at half of the fitted maximal effect.

Chain of Histone-lysine N-methyltransferase EHMT2 (Homo sapiens) (Q96KQ7 913-1193 limits assumed): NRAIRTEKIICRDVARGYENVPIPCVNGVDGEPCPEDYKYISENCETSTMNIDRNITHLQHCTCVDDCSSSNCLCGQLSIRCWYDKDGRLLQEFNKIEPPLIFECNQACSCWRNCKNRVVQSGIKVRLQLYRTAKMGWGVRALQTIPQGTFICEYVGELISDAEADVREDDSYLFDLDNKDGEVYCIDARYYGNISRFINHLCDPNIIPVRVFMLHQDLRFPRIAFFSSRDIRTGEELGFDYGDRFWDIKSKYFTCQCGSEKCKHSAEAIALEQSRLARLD

How did the Potency turn out when `COc1ccc(CNC(=O)c2cc(C(=O)C3CC3)c[nH]2)cc1` was run?
Its Potency is “inactive”.

With `CCC(=O)N1CCN(c2ccccc2NC(=O)COc2cccc(C)c2C)CC1` as the compound, how does the activity, negative = inhibition read?
The activity, negative = inhibition was 14.4% [at 102 µM] (inactive).

`CCOc1ccccc1NC(=O)Cn1c(=O)n(Cc2ccco2)c(=O)c2sc3ccccc3c21` was tested. Which Potency did it give?
The Potency was “inactive”.

With `CCOC(=O)C1CCN(S(=O)(=O)c2ccc3c(c2)N(C(C)=O)CCO3)CC1` as the compound, how does the activity, negative = inhibition read?
The activity, negative = inhibition was -0.322% [at 102 µM] (inactive).

With `Cn1c(=O)c2sccc2n2c(CCC(=O)NCc3ccccc3Cl)nnc12` as the compound, how does the Potency read?
The Potency was “inactive”.

With `CCOC(=O)c1c(NC(=O)COc2cc(C)ccc2C(C)C)sc(C)c1C` as the compound, how does the Potency read?
The Potency was 1.78 µM (active).

How did the Potency turn out when `COc1cc(C(=O)N2CCOCC2)cc(OC)c1OC` was run?
Its Potency is “inactive”.

For `Cc1c(C)c(C)c2[nH]c(=S)[nH]c2c1C`, which Potency is on record?
The Potency was 1.12 µM (active).

`COc1ccc(CNC(=O)c2cc3c(-c4ccccc4F)nn(C)c3s2)c(OC)c1` was tested. Which Potency did it give?
The Potency was “inactive”.

Which Potency does the source give for `CCCn1nnc2sc3c(c2c1=O)CCC(C)C3` (stereo not drawn) here?
Its Potency is “inactive”.

How did the Potency turn out when `O=C(N/N=C/c1ccc2c(c1)OCO2)C(=O)N1CCCC1` was run?
The Potency was “inactive”.

Which Potency does the source give for `COC(=O)N/N=C/c1c[n+]([O-])c2ccccc2[n+]1[O-]` here?
The Potency was “inactive”.

For `O=C(CN1CCN(c2ccc(O)cc2)CC1)NC1CCCc2ccccc21` (stereo not drawn), which Potency is on record?
The Potency was 25.1 µM (active).

For `COc1ccc(NC(=O)CN(C)C(=O)c2cc(-c3ccc(C)o3)nc3ccccc23)cc1`, which Potency is on record?
Its Potency is 4.47 µM (active).

With `COc1ccc(C)cc1S(=O)(=O)Nc1cc2c3c(c1)CCC(=O)N3CCC2` as the compound, how does the activity, negative = inhibition read?
Its activity, negative = inhibition is 5.66% [at 102 µM] (inactive).

For `COc1cccc(C(=O)Nc2ccc3oc(-c4ccc5ccccc5c4)nc3c2)c1`, which Potency is on record?
Its Potency is “inactive”.

How did the Potency turn out when `CC(OC(=O)c1ccc2ccccc2n1)C(=O)c1ccccc1` (stereo not drawn) was run?
Its Potency is “inactive”.

With `CCCCN(CCCC)CCCNC(=O)CN1C(=O)COc2ccc(S(=O)(=O)N3CCC(C)CC3)cc21` as the compound, how does the activity, negative = inhibition read?
Its activity, negative = inhibition is 56.2% [at 102 µM] (inactive).

With `Cc1ccc(CCN2CC(C(=O)O)CC2=O)cc1` (stereo not drawn) as the compound, how does the Potency read?
The Potency was “inactive”.

How did the Potency turn out when `CCOC(=O)C1CCN(C(=O)C2CCCN(S(=O)(=O)c3ccc(OC)c(Cl)c3)C2)CC1` (stereo not drawn) was run?
The Potency was “inactive”.

Which Potency does the source give for `Cc1ccc(C(=O)O)cc1-c1ccc(/C=C2\SC(=O)N(CC(=O)Nc3ccc4c(c3)OCO4)C2=O)o1` here?
Its Potency is 15.8 µM (active).

Which Potency does the source give for `S=C(c1ccc(-c2ccccc2)o1)N1CCCCC1` here?
The Potency was “inactive”.

How did the Potency turn out when `Cc1nc2sc3c(c2c(=O)n1NC(=O)CCl)CCCC3` was run?
Its Potency is “inactive”.

For `CCOc1ccc(N2CC(C(=O)NCc3ccccn3)CC2=O)cc1` (stereo not drawn), which Potency is on record?
The Potency was “inactive”.

How did the activity, negative = inhibition turn out when `COCCN(Cc1ccccc1)C(=O)Cc1ccc(S(=O)(=O)N2CCOCC2)s1` was run?
The activity, negative = inhibition was -3.78% [at 12.7 µM] (inactive).

With `Cc1cccc(C(=O)N2CCc3c([nH]c4ccccc34)C2CC(C)C)n1` (stereo not drawn) as the compound, how does the Potency read?
The Potency was “inactive”.

`CCOc1ccc(CCNC(=O)c2ccc3c(c2)sc2nc(-c4ccc(F)cc4)cn23)cc1OCC` was tested. Which Potency did it give?
The Potency was “inactive”.

With `O=C1CCC(C(=O)N2CCN(c3ccccc3Cl)CC2)CN1CC1CCCCC1` (stereo not drawn) as the compound, how does the Potency read?
The Potency was “inactive”.
